From PubChem BioAssay (NCATS) come the findings set out here.

Records with an inconclusive call do not appear. A number with no mark means an inactive call. Calls of active or inactive are those of the source. Calls follow the shape of the dose curve; as a rule, active = well fitted curve in the direction sought with a large enough effect; inconclusive = small, poorly fitted or top-dose-only effect, or another doubt; inactive = no such curve, though single readings can be large; an effect the other way counts as inactive or inconclusive.

Assay [1] is described as follows: P-glycoprotein substrates identified in KB-8-5-11 adenocarcinoma cell line, qHTS therapeutic library screen (AID 1346987). Also: nearly all actives have a fitted effect of over 65% in size. The gist of the method: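 Luminescence from CellTiter-Glo, read 5 min after addition, quantified survival of KB-8-5-11 (P-gp-overexpressing) cells exposed to compounds for 72 h. AC50 was derived from concentration-response curves.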
On the technique in general: qHTS replaces the single test concentration by a dilution series.

For assay [2], the system named is Zika virus NS2B-NS3 protease (linked construct). Put plainly: Confirmatory screen NINDS AMC qHTS for Zika virus inhibitors (AID 1347152). Also: nearly all actives have a fitted effect of over 70% in size. Also: potency is read from the fitted curve at half-maximal effect. The gist of the method:
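Concentration-response confirmation used the NINDS linked protease (NS2B hydrophilic domain joined to NS3 protease domain), 1 nM, with a 15-min compound preincubation. Substrate, Nle-KRR-AMC at 10 microM, was read by UV fluorescence before and after 15 min.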

Assay [3] concerns Zika virus NS2B-NS3 protease (unlinked complex). Put plainly: Confirmatory screen GU AMC qHTS for Zika virus inhibitors (AID 1347153). Also: potency is read from the fitted curve at half-maximal effect; nearly all actives have a fitted effect of over 70% in size. The gist of the method:
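Unlinked enzyme 25 nM, Tris pH 8.0/0.01% Tween 20; cpd 15 min RT, dark; + AMC substrate 10 µM (Km 18.3 µM); 340/450 nm read at t0 and 15 min; % inhibition → 4-param fit.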

Assay [4] in a line: Confirmatory screen GU Rhodamine qHTS for Zika virus inhibitors qHTS (AID 1347157). Also: nearly all actives have a fitted effect of over 70% in size. Also: potency is read from the fitted curve at half-maximal effect. The gist of the method: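 A qHTS format was used, with compound concentrations ranging up to 114 microM. Each compound was preincubated with 25 nM NS2B-NS3 protease, and the substrate was then added at 1.5 microM. Curves were fitted with a 4-parameter Hill model.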
In assay [5] the test system is Zika virus NS2B-NS3 protease (unlinked complex). Put plainly: Primary screen GU Rhodamine qHTS for Zika virus inhibitors: Unlinked NS2B-NS3 protease assay (AID 1347159). Also: nearly all actives have a fitted effect of over 60% in size. Also: potency is read from the fitted curve at half-maximal effect. Put shortly: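 Unlinked NS2B/NS3, 25 nM; Rhod110 peptide, 1.5 microM; compounds, up to 114 microM. Reaction run 15 min at RT in 10 mM Tris-HCl pH 8.0, 0.01% Tween 20; kinetic fluorescence change fitted with a 4-parameter Hill model.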

The test system of assay [6] is Zika virus NS2B-NS3 protease (linked construct). Put plainly: Primary screen NINDS Rhodamine qHTS for Zika virus inhibitors (AID 1347160). Also: nearly all actives have a fitted effect of over 55% in size. Also: potency is read from the fitted curve at half-maximal effect. Put shortly: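 Single-chain NS2B-NS3 protease, 25 nM, pH 8.0; compounds preincubated 15 min. Activity: Rhodamine110 release from 1.5 microM substrate over 15 min, room temperature, data fitted to 4-parameter Hill.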
Assay [7] is described as follows: Confirmatory screen NINDS Rhodamine qHTS for Zika virus inhibitors (AID 1347161). Also: nearly all actives have a fitted effect of over 60% in size. Also: potency is read from the fitted curve at half-maximal effect. The gist of the method:
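Enzyme (25 nM, linked NS2B-NS3) was preincubated 15 min with compound in 10 mM Tris-HCl pH 8.0, 0.01% Tween 20. Rhodamine110 substrate (1.5 microM) was then added and fluorescence read at start and after 15 min.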

In assay [8] the test system is Zika virus NS2B-NS3 protease (linked). Put plainly: 384 well plate NINDS AMC confirmatory qHTS for Zika virus inhibitors (AID 1347163). Also: potency is read from the fitted curve at half-maximal effect; nearly all actives have a fitted effect of over 50% in size. The gist of the method:
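Fluorescence at 355/460 nm was read after 25 minutes of cleavage of 30 microM Ac-VKTGKR-AMC at room temperature, in the dark. Before substrate addition, compounds (up to 1 mM final) sat ~15 minutes with 5, 30 or 60 nM linked protease. Signals were normalized to no-enzyme and no-inhibitor wells.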

The nature of assay [9]: Vero cells viability qHTS for Zika virus inhibitors (AID 1347167). The gist of the method:
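Luminescent ATP readout (CellTiter Glo) after 30 min at 37 degrees C gives viability; cells in DMEM + 4% FBS were treated 24 to 48 hours with compound, following overnight attachment.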

In assay [10] the test system is Zika virus NS2B-NS3 protease (linked construct). Put plainly: 384 well plate NINDS Rhodamine confirmatory qHTS for Zika virus inhibitors (AID 1347164). Also: potency is read from the fitted curve at half-maximal effect; nearly all actives have a fitted effect of over 65% in size. Put shortly: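 Cleavage of Ac-LKRR-Rhodamine 110 (10 microM final) by linked protease (final 5, 30 or 60 nM) was followed as fluorescence at 485/538 nm after 25 min, room temperature, dark. Compounds preincubated ~15 min.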

With `CC1(O)CC(O)C2C(C(=O)O)=COC(OC3OC(CO)C(O)C(O)C3OC(=O)/C=C/c3ccc(O)cc3)C21` (stereo not given), in assay [1], the Potency entry is “inactive”.

Regarding `COc1ccc(C2(O)c3c(ccc4c3OC(C)(CCC=C(C)C)C=C4)NC(=O)C2OC)cc1` (stereo not given), the Potency entry in assay [1] is “inactive”.

Take `C=C1C(=O)O[C@@H]2/C=C(\C)CC/C=C(\C(=O)O[C@@H]3O[C@H](CO)[C@@H](O)[C@H](O)[C@H]3O)CC[C@@H]12`: the Potency entry in assay [1] was “inactive”.

`CC1=C2CC(O)(C(C)(C)O)C(O[C@@H]3O[C@H](CO)[C@@H](O)[C@H](O)[C@H]3O)CC(C)C2CC1=O` (stereo not given in full): the Potency result in assay [1] is “inactive”.

In the case of `C=C1C(=O)O[C@@H]2CC(C)=C([C@@H](C)CCCOC(C)=O)[C@@H](O)[C@H]12`, the Potency result in [1] is “inactive”.

For `C/C=C(/C)C(=O)OC1CC(C)(C)CC2C3=CCC4C5(C)CCC(OC6OC(C)C(OC7OC(C(=O)O)C(O)C(OC8OC(CO)C(O)C(O)C8OC8OC(CO)C(O)C(O)C8O)C7O)C(O)C6O)C(C)(C)C5CCC4(C)C3(C)C(OC(=O)/C=C/C=C/C=C/CCC)C(OC(C)=O)C12CO` (stereo not given), in [1], the outcome is “inactive [at 9.29 µM]”.

As to `O=C(O)C1(c2ccc(-c3ccc(Cl)c(Cl)c3)c(F)c2)CC1`, the Potency entry in assay [1] is “inactive”. In addition, the Potency in [2] is 44.1 µM (active); in assay [3] it was 44.1 µM (active); in [4] it was 11.1 µM (active); in [5], 7.94 µM (active); in assay [6], 8.91 µM (active); in [7] it was 6.98 µM (active). Also, the Potency in assay [8] was 14.1 µM (active). In assay [9], the molecule was classed as inactive.

Take `CC(C)C[C@H](NC(=O)[C@@H]1O[C@H]1C(=O)O)C(=O)NCCCCN=C(N)N`: the Potency result in [1] is “inactive”.

For the molecule `C/C(=C\CC[C@H](CO)[C@@H]1CC[C@]2(C)C3=C(CC[C@@]12C)[C@@]1(C)CCC(=O)C(C)(C)C1CC3)C(=O)O` (stereo not given in full), the Potency entry in [1] was “inactive”.

For the molecule `O=C(OC[C@H]1O[C@@H](Oc2ccccc2CO)[C@H](O)[C@@H](O)[C@@H]1O)c1ccccc1`, the Potency result in assay [1] was “inactive”.

`OC[C@H]1O[C@@H](OCc2ccccc2)[C@H](O)[C@@H](O)[C@@H]1O`: the Potency result in [1] was “inactive”.

With `CC1(CO)CC(O)C2(C)CCC3(C)C(=CCC4C5(C=O)CCC(OC6OC(C(=O)O)C(O)C(O)C6OC6OC(C(=O)O)C(O)C(O)C6O)C(C)(C)C5CCC43C)C2C1` (stereo not given), the outcome in [1] was “inactive [at 9.29 µM]”.

For the molecule `OC[C@H]1O[C@@H](OCCc2ccccc2)[C@H](O[C@@H]2OC[C@@H](O)[C@H](O)[C@H]2O)[C@@H](O)[C@@H]1O`, in assay [1], the Potency entry was “inactive”.

On to `CC1(C)CC[C@]2(C(=O)O)CC[C@]3(C)C(=CCC4[C@@]5(C)C[C@@H](O)[C@H](O)[C@@](C)(CO)C5CC[C@]43C)C2C1` (stereo not given in full), for which, in assay [1], the Potency result is “inactive”.

Take `COc1cc([C@@H](O[C@@H]2O[C@H](CO)[C@@H](O)[C@H](O)[C@H]2O)[C@@H]2CO[C@H](c3ccc(O)c(OC)c3)[C@H]2CO)ccc1O`: the Potency result in [1] and in assay [5] was “inactive” in each case.

As for `C=C1C2CCC3CC2(CC(O)C2(O)C1CC(OC1OC(CO)C(O)C(O)C1O)C2(C)C)CC3(C)O` (stereo not given), the Potency entry in [1] and in [2] was “inactive” each time. In addition, the Potency is 20 µM (active) in assay [5]; 8.91 µM (active) in assay [6]; 9.61 µM (active) in assay [7]; 35.5 µM (active) in assay [8]; 0.501 µM (active) in assay [10]. Also, the result in assay [9] was inactive.

Consider `Nc1nc(COC(=O)c2ccc([N+](=O)[O-])cc2)nc(Nc2ccccc2)n1`, for which the Potency result in [1] and in [5] was “inactive” in each case.

With `CCCC(=O)Nc1cccc(NC(=O)c2ccccc2Br)c1`, the Potency entry in assay [1] and in assay [5] was “inactive” each time.

As for `C=C(C(=O)O)[C@@H]1CC[C@@]2(C)CC[C@@H](O)C(=C)C2C1` (stereo not given in full), the Potency result in assay [1] and in [5] was “inactive” in each case.

On to `CC(=O)C1CCC(=O)N1Cc1ccccc1` (stereo not given), for which the Potency entry in assay [1] and in assay [5] was “inactive” in each case.

Take `CC(C)(Oc1ccc(-c2nc3cc(Cl)ccc3s2)cc1)C(=O)O`: the Potency result in assay [1] was “inactive”. In addition, in assay [5], the Potency was 35.5 µM (active).

Regarding `C=CC1(C)C=C2CC[C@H]3[C@@](C)(C(=O)O)CCC[C@]3(C)C2CC1` (stereo not given in full), the Potency result in assay [1] was “inactive”. Moreover, the Potency is 15.3 µM (active) in [4]; 7.94 µM (active) in assay [5]; 3.55 µM (active) in assay [6]; 9.67 µM (active) in assay [7]; 70.8 µM (active) in assay [8]; 20 µM (active) in assay [10]. The result in assay [9] was inactive.

In the case of `O=C(/C=C/c1ccccc1)OC[C@H]1O[C@@H](OC(=O)c2cc(O)c(O)c(O)c2)[C@H](O)[C@@H](O)[C@@H]1O`, the Potency result in assay [1] and in assay [6] was “inactive” each time. Besides, the Potency was 2.15 µM (active) in assay [4], 3.98 µM (active) in assay [5] and 3.41 µM (active) in assay [7].

In the case of `CC(C)=CCC[C@](C)(O[C@@H]1O[C@H](CO)[C@@H](O)[C@H](O)[C@H]1O)[C@H]1CC[C@]2(C)[C@@H]1[C@H](O)CC1[C@@]3(C)CC[C@H](O)C(C)(C)C3[C@@H](O[C@@H]3O[C@H](CO)[C@@H](O)[C@H](O)[C@H]3O[C@@H]3O[C@@H](C)[C@H](O)[C@@H](O)[C@H]3O)C[C@]12C` (stereo not given in full), in assay [1], the outcome was “inactive [at 9.29 µM]”. The Potency result in assay [5] was “inactive”.

As for `Cc1ccccc1-n1nc(-c2c(-c3ccc(F)cc3)nn3c2NC[C@@H](CO)C3)ccc1=O`, the Potency result in [1], in [4], in [5] and in assay [7] was “inactive” each time.

Consider `CCC(C)/C=C(C)/C=C/C1=CC2=CC(=O)C(C)(O)C(OC(C)=O)C2CO1` (stereo not given), for which the Potency result in assay [1] and in [6] was “inactive” throughout. The figures for the Potency in assay [4], in assay [5] and in assay [7] were 30.6 µM (active), 14.1 µM (active) and 34.3 µM (active), respectively.

For the molecule `C=C1C2CCC3C(CCC4[C@@]3(C)CCC[C@@]4(C)C(=O)O)(C2)[C@@H]1OC(=O)/C(C)=C\C` (stereo not given in full), the Potency entry in [1] is “inactive”. The Potency in [2] was 21.5 µM (active); in assay [4], 6.81 µM (active); in assay [5], 6.31 µM (active); in [6] it was 10 µM (active); in [7] it was 6.07 µM (active); in assay [8], 39.8 µM (active). In addition, the Potency in assay [10] was 8.91 µM (active). In addition, the call in [9] was inactive.
